Test results from PubChem BioAssay (NCATS).
Records with an inconclusive call do not appear. Activity calls are given as the source filed them. The call rests on the fitted dose curve; in most records, active means well fitted inhibition curve with a large enough effect; inconclusive means small, poorly fitted or top-dose-only effect; inactive means flat fitted curve, though single readings scatter.

What follows are compounds tested on CP286 (assay: qHTS profiling for inhibitors of Plasmodium falciparum proliferation (AID 504749;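 further: 0% = DMSO vehicle and full inhibition = artemisinin control; nearly all actives have a fitted effect of over 60% in size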)). Conditions: P. falciparum in erythrocytes, SYBR Green DNA, 72 h; series mostly up to 28.7 µM; activity, negative = inhibition: at the top concentration.
Method in brief: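 Infected RBCs, 0.3% parasitemia/2.5% Hct final; cpd 72 h, 37 C, 5% CO2; lysis buffer with saponin/triton/SYBR Green I, o/n RT dark; FI 485/535; norm. to artemisinin (0.29 uM) and DMSO.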

| SMILES | Potency | activity, negative = inhibition |
| --- | --- | --- |
| NC(=O)NNc1ccccc1 | inactive | – |
| O=C(O)[C@@H]1CSCN1 | – | 1.39% (inactive) |
| COc1ccc2c(c1)C(=O)N(CCc1ccc(S(=O)(=O)NC(=O)NC3CCCCC3)cc1)C(=O)C2(C)C | – | -0.0545% [at 12.8 µM] (inactive) |
| CCCc1c(OCCCCc2nn[nH]n2)ccc(C(C)=O)c1O | – | -11% (inactive) |
| CCn1cc(C(=O)O)c(=O)c2cnc(N3CCNCC3)nc21 | – | -4.85% [at 12.8 µM] (inactive) |
| O=C(O)COc1nn(Cc2ccccc2)c2ccccc12 | – | -1.94% (inactive) |
| O=C1O[C@H]([C@@H](O)CO)C(O)=C1O | – | -1.28% (inactive) |
| O=S(=O)(O)c1cc(I)c(O)c2ncccc12 | – | -7.61% (inactive) |
| CC1=C(CC(=O)O)c2cc(F)ccc2/C1=C\c1ccc(S(C)=O)cc1 (configuration not stated) | – | -11.6% (inactive) |
| CCOC(=O)c1ccc(O)cc1 | – | 0.578% (inactive) |
| O=C(O)c1ccccn1 | – | -1.32% (inactive) |
| Cc1cc(O)cc2c1O[C@](C)(CCC[C@H](C)CCC[C@H](C)CCCC(C)C)CC2 | – | -25.6% (inactive) |
| NCC(=O)CCC(=O)O | – | -0.119% (inactive) |
| CC(C)(C)C(=O)NCCCC(=O)O | – | 0.729% (inactive) |
| COc1cc2[nH]c(=O)[nH]c(=O)c2cc1OC | – | -0.372% [at 12.8 µM] (inactive) |
| CCC(=O)Nc1ccc(O)cc1 | – | 1.04% (inactive) |

| SMILES | Potency | activity, negative = inhibition |
| --- | --- | --- |
| COc1ccc(Cl)cc1C(=O)NCCc1ccc(S(=O)(=O)NC(=O)NC2CCCCC2)cc1 | – | 0.178% (inactive) |
| O=C1NC(=O)[C@@]2(CCOc3ccc(F)cc32)N1 | – | -0.728% (inactive) |
| O=Cc1ccccc1C=O | – | 0.106% (inactive) |
| CC(O)CN(CCN(CC(C)O)CC(C)O)CC(C)O (configuration not stated) | – | -0.355% (inactive) |
| Cc1ccc(C(C)C)cc2c(C)ccc1-2 | – | -1.19% (inactive) |
| Nc1nc2c(ncn2CCC(CO)CO)c(=O)[nH]1 | – | -0.356% (inactive) |
| NCCNCCNCCN | – | -1.33% (inactive) |
| CC1(C)OC(=O)NC1=O | – | 0.154% (inactive) |
| CCCCN(CCCC)CCCOC(=O)c1ccc(N)cc1 | – | -4.37% [at 12.8 µM] (inactive) |
| O=C1c2c(O)cccc2Cc2cccc(O)c21 | – | -1.89% (inactive) |
| CCCOC(=O)c1ccccc1 | – | -0.385% (inactive) |
| CC12CCC(CC1)C(C)(C)O2 | – | -0.0593% (inactive) |
| CC(=O)Nc1ccc(/C=N/NC(N)=S)cc1 | inactive | – |
| CC(C)(C)NCC(O)COc1ccc(NC(=O)NC2CCCCC2)cc1 (configuration not stated) | – | -0.108% (inactive) |
| O=C1OC(OC(=O)c2cccnc2Nc2cccc(C(F)(F)F)c2)c2ccccc21 (configuration not stated) | – | -4.36% (inactive) |
| O=C1NS(=O)(=O)c2ccccc21 | – | -1.7% (inactive) |
